# Screening results (PubChem BioAssay)
# The list is not random: actives were taken first. Their share in the collection is about 3.1%.
# MITF act: activators of MITF-driven TRPM1 promoter activity in SK-MEL-5 cells; SK-MEL-5 TRPM1-promoter luciferase, 24 h; % of positive control, neutral wells = 0; activation, % at 12.5 µM; 300,000 tested, 0.75% active; AID 588334;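 active means mean activation of at least 80% with every replicate also reaching 80%; inconclusive means mean reaches 80% but some replicate falls short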;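 further: 0% = neutral control wells and 100% = parthenolide positive control wells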
# Wnt bcat act: Wnt/beta-catenin pathway activation; AID 743398; 300,000 tested, 1.2% active; activation, % at 9.35 µM; Wnt/beta-catenin reporter cell assay, activator, plate reader; in the data active means activation above about 30%, passing the limit was not always enough; inconclusive means no clear call, values can overlap the other calls;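 further: 0% = neutral control wells and 100% = positive control wells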
# esBAF inh: inhibitors of esBAF chromatin remodeling in mouse ES cells. Bmi1-luciferase knock-in reporter, 24 h; 100% = twice the neutral-well signal. 350,000 tested, 2% active. reporter increase, % at 12.5 µM; in the data active means activation above about 40%; inconclusive means no clear call, values can overlap the other calls;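 further: 0% = median of the plate's neutral control wells and 100% = double that signal; a rise in the Bmi1 reporter signal indicates esBAF inhibition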
# Rtt109 HAT inh: inhibitors of Candida albicans Rtt109/Vps75 histone acetyltransferase; Q5AAJ8; purified Rtt109/Vps75, ThioGlo CoA-SH fluorescence, 4 h; inhibition, % at 34.9 µM; 330,000 tested, 0.16% active; AID 540336;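 active means inhibition of at least 50% in every replicate; inconclusive means best replicate reaches 50% inhibition but some replicates fall short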
# Target sequence (Q5AAJ8 whole entry, looked up): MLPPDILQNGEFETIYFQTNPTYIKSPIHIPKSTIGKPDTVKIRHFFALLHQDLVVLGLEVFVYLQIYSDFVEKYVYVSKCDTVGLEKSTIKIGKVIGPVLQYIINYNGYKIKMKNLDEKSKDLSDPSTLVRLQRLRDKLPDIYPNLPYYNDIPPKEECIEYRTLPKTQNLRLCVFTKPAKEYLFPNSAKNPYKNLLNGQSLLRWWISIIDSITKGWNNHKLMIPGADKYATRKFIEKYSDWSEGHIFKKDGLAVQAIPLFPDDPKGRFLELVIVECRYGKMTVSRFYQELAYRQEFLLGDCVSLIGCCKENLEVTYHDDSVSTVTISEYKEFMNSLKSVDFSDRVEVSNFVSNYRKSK
# Statin myotox sup: protects C2C12 myotubes from simvastatin toxicity; rescue of ATP level, % at 7.49 µM; AID 602340; ATP luminescence, 48 h; scaled: DMSO 0, geranylgeraniol control 100; 330,000 tested, 0.78% active;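 active means mean ATP rescue above about 67%, or every replicate alone reaching that limit, limit read from the data, passing the limit was not always enough; inconclusive means no clear call, values can overlap the other calls; inactive means mean under the limit and some replicate under it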;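 further: myotubes were challenged with 10 µM simvastatin during compound exposure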
# * marks the source's active call; other numbers are inactive results; ? = inconclusive; . = not tested or not shown.
SMILES,MITF act,Wnt bcat act,esBAF inh,Rtt109 HAT inh,Statin myotox sup
COc1ccc(S(=O)(=O)N(C)C[C@@H]2Oc3c(NC(=O)c4ccc(-c5nccs5)cc4)cccc3C(=O)N([C@H](C)CO)C[C@@H]2C)cc1,.,.,-3,.,.
CCC(NC(=O)c1cc(COc2ccc(Cl)cc2OC)on1)c1ccncc1 (configuration not stated),78,22,68*,0,9
O=C(Nc1ccccc1)Nc1ccc2ocnc2c1,3,-1,57*,4,-1
CN1C(=O)c2cc(NC(=O)Nc3ccccc3)ccc2OC[C@@H]2O[C@H](CC(=O)O)CC[C@H]21,.,.,-5,.,-9
O=C(O)c1ccc(N/N=C/c2ccc(-c3ccccc3)cc2)cc1,92*,1,.,24,.
Clc1ccc(OCCCN2CCCCC2)c(Br)c1,57,0,23*,5,.
CC1Sc2ccccc2N(CC(=O)N(C(C)C)C(C)C)C1=O (configuration not stated),12,.,-5,51*,1
C=CCn1c(-c2ccc(OC)cc2)nc2ccccc21,19,7,41*,4,-6
O=C(NCc1cccs1)c1ccc(N2CCCCC2)nc1,71,.,81*,0,-53
Cc1ccc(-c2csc(NC(=O)c3ccc(F)cc3)c2C(=O)O)cc1,52,-1,59*,0,-9
Cn1c(=O)c2c(ncn2CC(=O)OCC(=O)NCCc2ccccc2)n(C)c1=O,17,-5,-2,10,-2
CC(C)N1CC2(CC(c3ccccc3C(F)(F)F)=NO2)CN1C(=O)c1ccc(C(C)(C)C)cc1 (configuration not stated),.,-2,0,.,-15
CO[C@@H]1CN(C)C(=O)c2ccc(NC(=O)c3ccccc3)cc2OC[C@@H](C)N(C(=O)CN(C)C)C[C@H]1C,.,.,0,.,-21
CCC(=O)c1ccc(OCc2ccc(C(=O)OC)cc2)c(OC)c1,30,.,12,-4,3
O=C1C(Cl)=C(NCCc2ccccc2)C(=O)N1CCc1ccccc1,50,8,?,-17,164*
O=c1c(=NNc2ccccc2Cl)c(=O)c2ccccc12,-29,-6,-14,4,63
Cc1c(C(=O)Nc2cccc(F)c2)cnn1-c1ccccc1,109*,23,51,-6,-27
Cc1cccc(-c2nnc(NC(=O)c3ccco3)s2)c1,27,0,59*,-2,4
COc1cc(OC)cc(C(=O)Nc2cccc3c2CCCC3)c1,-5,0,-2,11,-1
CCN(CC)CCCNC(=O)c1ccc2c3n(nc2c1)-c1ccc(Cl)cc1CO3,114*,18,37,10,-3
CCc1ccc(NC(=O)c2cc(C)on2)cc1,?,0,10,-5,-9
COc1ccc(/C=C/C(=O)NC2CCCCCCC2)cc1S(=O)(=O)N1CCOCC1,30,6,51*,3,2
Cc1cc(NC(=O)Cc2ccccc2)no1,-3,.,.,-3,.
CN(Cc1ccccc1)S(=O)(=O)c1ccc(OCC(=O)NCc2ccccn2)cc1,10,-1,-2,-9,3
CC(=O)N[C@H]1C=C[C@H](CC(=O)NCC2CCCCC2)O[C@@H]1CO,.,.,2,.,3
SMILES,MITF act,Wnt bcat act,esBAF inh,Rtt109 HAT inh,Statin myotox sup
CCOC(=O)C1CCCN(C(=O)c2cc3c(-c4cccc(OC)c4)nn(C)c3s2)C1 (configuration not stated),-13,.,-1,23,96*
C[C@H]1CCCCO[C@@H](CN(C)S(=O)(=O)c2cccs2)[C@@H](C)CN([C@@H](C)CO)C(=O)c2cc(N(C)C)ccc2O1,.,.,-6,.,-22
COc1ccc(CNC(=O)Nc2ccc(C)cc2)cc1,46,-2,55*,-5,20
O=C(Nc1ccccc1)N1C[C@H]2[C@@H](c3ccccc31)[C@H](CO)N2Cc1ccccc1,.,.,24,.,19
O=C(/C=C\N1CCOCC1)c1ccc(Br)cc1,13,10,47*,0,24
CS(=O)(=O)N1CCc2cc(C(=O)N3CCOCC3)ccc21,-1,-2,-5,1,98*
O=C(N/N=C/C(Cl)=C/c1ccccc1)c1ccco1,80,12,70*,4,0
Cc1ccc(Cl)cc1NC(=O)c1ccc(CSc2nnnn2C)cc1,13,.,13,-1,-11
Fc1ccc2cnc(-c3ccccc3F)cc2c1,27,12,54*,1,7
COc1cccc(-c2cnc3c(c2)C(=O)N([C@H](C)CO)C[C@H](C)[C@H](CN(C)Cc2cccc(C)c2)O3)c1,.,.,-4,.,117*
CCc1nc2oc3ccccc3c(=O)c2c(=O)n1-c1ccc(C)cc1,.,44*,.,.,.
C[C@H](CO)N1C[C@H](C)[C@H](CN(C)S(=O)(=O)c2ccc(F)cc2)OCCCC[C@H](C)Oc2ccc(NS(=O)(=O)c3cccs3)cc2C1=O,.,.,7,.,.
CO[C@H]1CN(C)C(=O)c2ccc(NC(=O)c3ccc(F)cc3)cc2OC[C@H](C)N(C(C)=O)C[C@H]1C,.,.,-3,.,-2
CCOC(=O)C(CCC(C)=O)C(=O)c1ccccc1 (configuration not stated),-3,-1,-3,8,-6
COc1ccc(NC(=O)Nc2cccc(OC)c2)cc1,96*,?,37,-3,-6
C[C@H]1CCCCO[C@H](CN(C)C(=O)c2ccncc2)[C@@H](C)CN([C@@H](C)CO)C(=O)c2cc(NS(=O)(=O)c3ccc(F)cc3)ccc2O1,.,.,-6,.,.
COCCOC(=O)C1=C(C)NC(=O)NC1C1CC=CCC1 (configuration not stated),7,-2,-9,-5,11
COc1ccc(Cc2nc3ccc(C(=O)NCCn4cccn4)cc3o2)cc1,18,10,-5,13,11
CO[C@@H]1CN(C)C(=O)c2cc(NS(C)(=O)=O)ccc2OC[C@@H](C)NC[C@H]1C,.,.,-3,.,-5
Brc1ccc(-c2csc(N/N=C/c3ccco3)n2)cc1,56,38*,?,4,11
CN1C(=O)c2cc(NC(=O)c3cccc(F)c3)ccc2OC[C@@H]2O[C@@H](CC(=O)NC3CCC3)CC[C@@H]21,.,.,3,.,0
CC(O)(c1ccccc1)c1nc(-c2cc3ccccc3o2)cs1 (configuration not stated),.,2,49*,.,-14
Clc1ncccc1-c1nc2ccccc2s1,27,10,.,0,.
COc1ccc(CN2C[C@H](O)COC[C@H]3O[C@@H](CC(=O)N4CCc5ccccc5C4)CC[C@@H]32)cc1,.,.,5,.,25
COc1ccc(C/C(C)=N\NC(=O)c2c[nH]c3ccccc23)cc1OC,3,39*,2,2,1
SMILES,MITF act,Wnt bcat act,esBAF inh,Rtt109 HAT inh,Statin myotox sup
CCCNC(=O)N1C[C@@H](C)[C@H](OC)CN(C)C(=O)c2ccc(NS(C)(=O)=O)cc2OC[C@@H]1C,.,.,-2,.,9
C[C@@H]1CN([C@@H](C)CO)C(=O)Cc2cc(NC(=O)Nc3ccc(F)cc3)ccc2O[C@@H]1CN(C)Cc1ccc(C(F)(F)F)cc1,.,.,3,.,-55
Clc1ccc(OCc2nc(-c3ccncc3)no2)cc1,72,19,62*,8,22
O=C(CCS(=O)(=O)c1ccccc1)NC1CCCCC1,105*,22,.,-32,.
CCc1nc2oc3ccccc3c(=O)c2c(=O)n1CCOC,.,-7,-11,8,2
Cc1ccc(NC(=O)c2cc(-c3ccc4c(c3)OCO4)on2)cc1C,29,3,6,2,3
O=C(Nc1nc2ccsc2c(=O)s1)c1ccc(Cl)cc1,.,2,.,-16,.
CC1=C(C(=O)Nc2ccccn2)C(c2ccc(Cl)cc2)NC(=S)N1 (configuration not stated),38,2,44*,2,-18
